MsrA inh: inhibits bovine methionine sulfoxide reductase A. purified bovine MsrA, absorbance read-out. inhibition, % at 15.5 µM. 0.75% of 360,000 active. AID 651718
rCAG binder: molecules binding r(CAG) RNA repeats; r(CAG) RNA repeat, TO-PRO-1 dye displacement fluorescence; inhibition, % at 3 µM; 1.3% of 370,000 active; AID 651821;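 active = inhibition above the plate cutoff, the mean of all test compounds on that plate plus 3 SD, cut at about 35% in these data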;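 note: higher means more dye released from RNA so lower well fluorescence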
bovine MsrA act: bovine methionine sulfoxide reductase A activation | 0.3% of 360,000 active | activation, % at 10.6 µM | purified bovine MsrA, absorbance read-out; in the data active = activation above about 7.5%
NadD block: blocks S. aureus nicotinate mononucleotide adenylyltransferase | purified NadD enzyme, colorimetric absorbance read-out | inhibition, % at 20 µM | 0.78% of 360,000 active | AID 602399; in the data active = inhibition above about 26%
MsrA conf: confirmation of bovine MsrA inhibitors | inhibition, % at 15.5 µM | purified bovine MsrA, absorbance read-out | shares compounds with MsrA inh | 41% of 2,300 active;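 note: coupled to thioredoxin reductase with NADPH and selenocystamine and DMSO as substrate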
Numbers stand for hits; – = inactive; · = no result shown. In the library only some 2.7% were active in any assay of this set; here they are far more common. Cut-off read from the data, not from the text of the source, unless noted: active = inhibition above about 4.5%; inactive = the rest.

SMILES	MsrA inh	rCAG binder	bovine MsrA act	NadD block	MsrA conf
O=C(CCSc1ccc(Cl)cc1)NN=C1CCCCCC1	–	–	–	–	·
CC1Cc2ccccc2N1C(=O)c1cnc2sccn2c1=O (stereo unspecified)	5.4	–	–	–	–
C=CCn1c(SCC(=O)Nc2cc(OC)c(NC(=O)c3ccco3)cc2OC)nnc1-c1ccncc1	4.7	–	–	–	–
O=C(NCCCc1ccccc1)OC1CCC12CCC(c1ccccc1)CC2 (stereo unspecified)	·	–	·	·	·
Cc1ccccc1N=C/C=C1\N(C)c2ccccc2C1(C)C	–	–	–	–	·
CCc1nc2ccc(C(=O)NCCCn3ccnc3)cn2c1N(C)Cc1nccs1	–	–	–	–	·
CCOc1cc(/C=N/NC(=O)N/N=C/c2ccc(O)c(OCC)c2)ccc1O	5.5	–	·	·	–
CN(C)c1ccc(/C=N/Nc2cccc(C(=O)O)c2)cc1	5.1	–	–	–	–
Cc1ccc(C)c(Nc2nc3ccccc3n3cnnc23)c1	11	–	–	–	6.7
CSc1cccc(N2CC(C(=O)Nc3cccc(S(=O)(=O)N4CCCC4)c3)CC2=O)c1 (stereo unspecified)	–	–	–	–	·
CCOC(=O)C1=C(C)NC(=O)NC1c1c(OC)ccc2ccccc12 (stereo unspecified)	–	–	–	–	·
COC(=O)c1ccccc1NC(=O)Nc1c(C)n(C)n(-c2ccccc2)c1=O	–	–	–	–	·
S=c1[nH]nc(-c2n[nH]c3c2CCC3)n1N=Cc1c2ccccc2cc2ccccc12	·	–	·	·	·
Cc1ccc(C2=NN(S(C)(=O)=O)C(c3ccc4c(c3)OCO4)C2)cc1 (stereo unspecified)	–	–	–	–	·
Cc1ccc(Nc2nc3ccccc3n3cnnc23)cc1Cl	–	–	–	–	·
C=CCN1C(=O)[C@H](CC(=O)NCc2cccs2)[C@@]2(C(=O)OCC)CCCC=C12	·	–	·	·	·
CCCNCc1cc(OC)c(OCC(=O)NCCc2ccccc2)cc1Br	–	–	–	–	·
C#CC1(O)C2C=C(OC)C(=O)C1C(c1ccccc1)C2C (stereo unspecified)	·	–	·	·	·
O=C1NC(=O)/C(=C\c2ccc(OCc3cccc(C(=O)O)c3)c(Cl)c2)N1	5.3	–	–	–	–
COc1ccc(NS(=O)(=O)c2ccc(NS(=O)(=O)c3cccc(C(=O)O)c3)cc2)cc1	–	–	–	–	·
Cc1cc(OCC(=O)N(C)C2CCCCC2)cc(C)c1Cl	–	–	–	–	·
COc1ccc(OCCCC(=O)Nc2cc(S(=O)(=O)N3CCCCC3)ccc2C)cc1	–	–	–	–	·
N#Cc1c(/N=C/c2ccc(-c3ccc(C(=O)O)c(Cl)c3)o2)sc2c1CCCC2	7.0	–	–	–	–
O=[N+]([O-])c1ccc(N2CCN(S(=O)(=O)c3ccccc3)CC2)cc1NCc1cccnc1	9.1	–	–	–	–
CCOC(=O)CN(C(=O)COC(=O)C1(c2ccccc2)CC1)c1ccc(F)cc1	–	–	–	–	·
SMILES	MsrA inh	rCAG binder	bovine MsrA act	NadD block	MsrA conf
CN(C)CCCNC(=O)c1ccc(Oc2ccccc2)cc1	–	–	–	–	·
COc1cc(C(=O)C(=O)N2CCC(Cc3ccccc3)CC2)cc2ccccc12	–	–	·	·	·
C=CCNc1sc(C(=O)C2CC2)c(N)c1C#N	6.4	–	–	–	4.8
COc1cc(/C=N/NC(=O)c2ccc(-n3cccc3)cc2)ccc1O	5.9	–	–	–	4.8
Cc1nonc1CN(C)C(=O)CC1C(=O)NCCN1Cc1cccc(C(F)(F)F)c1 (stereo unspecified)	–	–	–	–	·
Cc1c(C(=O)N/N=C/c2ccc(N3CCOCC3)cc2)nc2ccccn12	5.7	–	–	–	5.8
CC(C)(C)c1cc(-c2ccco2)c(C#N)c(SCC#N)n1	9.2	–	–	–	5.2
COc1ccccc1-n1c(SCC(=O)NC(C)(C)C)nc(O)cc1=O	–	–	–	–	·
CCN1C(=O)[C@H]2[C@@H](c3ccc(OC)cc3)N[C@]3(CCCN(Cc4ccc(C(F)(F)F)cc4)C3=O)[C@H]2C1=O	–	–	–	–	·
Cc1cc(O)c2c(-c3ccccc3)cc(=O)oc2c1	8.5	–	–	–	–
COC(=O)c1sc(NC(=O)c2cc(-c3ccccc3)nc3ccccc23)c(C#N)c1C	–	–	–	–	·
COc1ccc(NC(=O)/C=C/c2ccc(Br)o2)cn1	5.3	–	–	–	–
CN(C)c1ccc(C(=O)OCC(=O)N2CCCC2)cc1	5.7	–	–	–	–
CCS(=O)(=O)C1=NSC2=NC(=O)/C(=C\c3ccc(OS(=O)(=O)c4ccccc4)c(OC)c3)C(=N)N21	·	·	–	–	·
CCC(NC(=O)Cc1c(C)c2cc3c(cc2oc1=O)OC(C)(C)CC3)C(=O)O (stereo unspecified)	5.2	–	–	–	–
COc1ccc(/C=N/NC(=S)Nc2cccc(C(=O)O)c2)cc1OC	7.6	–	–	–	5.6
C=CCNc1sc(C(=O)C(C)(C)C)c(N)c1C#N	–	–	–	–	·
COc1ccc(C=NNC(=S)Nc2ccc(F)cc2)cc1OC	5.7	–	–	–	–
COc1ccc(OC)c(C(=O)N(C[C@H]2CC[C@@H]([C@@H]3CC[C@H](CO)O3)O2)C(C(=O)NC(C)(C)C)c2ccc(-c3ccccc3)cc2)c1 (stereo partly specified)	–	–	–	–	·
Cc1ccc(C)c(Nc2c([N+](=O)[O-])cc(C(=O)N3CC(=O)Nc4ccccc43)cc2[N+](=O)[O-])c1	12	–	–	–	9.9
CCOc1cc(/C=N/Nc2ncnc(Cl)c2N)ccc1O	4.9	–	–	–	6.0
Cc1cccc(Nc2c([N+](=O)[O-])cc(C(=O)N3CC(=O)Nc4ccccc43)cc2[N+](=O)[O-])c1	4.7	–	–	–	–
COc1ccc(/C=C/C(=O)c2c(O)ccc3c(C)cc(=O)oc23)cc1	5.4	–	–	–	5.1
N#C/C(=C\C=C\c1ccccc1)C(=O)NCc1cccnc1	7.6	–	–	–	6.8
CCOC(=O)c1csc(NC(=O)c2cc(=O)c3ccccc3o2)n1	4.7	–	–	–	–
SMILES	MsrA inh	rCAG binder	bovine MsrA act	NadD block	MsrA conf
O=C(Nc1ccc(Cl)cc1)c1nc[nH]c1C(=O)Nc1ccccc1F	–	–	–	–	·
O=C(N/C(=C/c1cccs1)c1nc2ccccc2[nH]1)c1ccccc1	5.1	–	–	–	6.0
Cc1ccn2c(C(=O)N/N=C\c3ccc4c(c3)OCO4)c(C)nc2c1	7.3	–	–	–	5.5
O=C(COc1ccccc1)Nc1nnc(S(=O)(=O)N2CCCC2)s1	–	–	–	–	·
COc1ccccc1NC(=O)c1ccc2nsnc2c1	–	–	–	–	·
CCOc1cc(/C=N/NC(=O)C(=O)N/N=C/c2ccc(O)c(OCC)c2)ccc1O	5.5	–	–	–	–
CC(C)NC(=O)c1cc(C2CCCCN2S(=O)(=O)c2ccc(F)cc2F)on1 (stereo unspecified)	–	–	–	–	·
COc1ccc(/C=C/C(=O)NC(=S)Nc2ccc(S(=O)(=O)Nc3cc(C)on3)cc2)cc1	5.0	–	–	–	5.7
COc1ccc(/C=N/NC(=O)c2ccc(COc3cccc4cccnc34)cc2)cc1OC	4.9	–	–	–	–
COc1ccc(S(=O)(=O)N2CCCC(C(=O)NC3CC3)C2)cc1Cl (stereo unspecified)	–	–	–	–	·
CC(/C=C/C=C/c1ccccc1)=N\NC(=O)c1cccnc1	7.6	–	–	–	4.5
O=C(Nc1cccc(S(=O)(=O)NC2=NCCCCC2)c1)c1cc(-c2ccncc2)nc2ccccc12	–	–	–	–	·
